This is a sample that favours compounds with a hit; in the whole collection about 9.4% have one here.
ELG1 genotox: qHTS screen for small molecules that induce genotoxicity in human embryonic kidney (HEK293T) cells expressing luciferase-tagged ELG1 | HEK293T ELG1-luciferase reporter, luminescence, 16 h | Potency, µM (highest dose often 46 µM), for the others: at the top dose activity change, positive = activation, most hits filed as activators | 330,000 compounds, 1.3% hits | AID 504466, 2011; also: % of control where 0% means no effect; nearly all actives have a fitted effect of over 60% in size
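HEK293T cells expressing luciferase-tagged ELG1 were exposed to compound or DMSO vehicle for 16 hr at 37 °C and 5% CO2. Luciferase activity was then measured with ONE-Glo after 30 min at room temperature.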
Rab9 prom act: qHTS Assay for Rab9 Promoter Activators | Huh7 Rab9 promoter-luciferase reporter, luminescence, 24 h | Potency, µM (titrated, usually from 9.22 µM), without a hit: at the top dose activation, negative = inhibition, usual class: activators | 320,000 compounds, 2.8% hits | AID 485297, 2010; also: % of control where 0% means no effect; nearly all actives have a fitted effect of over 60% in size
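Rab9 promoter-driven luciferase in stably transfected Huh7 cells; 1500 cells/well rested 2 h, exposed to compound in DMSO for 24 h at 37 °C, 5% CO2. Luminescence read 10 min after adding luciferase reagent at ambient temperature.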
ELG1 DNA repair: qHTS screen for small molecules that inhibit ELG1-dependent DNA repair in human embryonic kidney (HEK293T) cells expressing luciferase-tagged ELG1; HEK293T ELG1-luciferase reporter, luminescence, 16 h; DNA damage induced by 5-fluorouridine; Potency, µM (highest dose often 46.1 µM), for inactives: at the top dose activity change, negative = inhibition, most hits filed as inhibitors; 330,000 compounds, 2.3% hits; AID 504467, 2011; also: % is scaled to controls: 0 for no effect and ±100 for the full control effect; nearly all actives have a fitted effect of over 55% in size
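HEK293T cells expressing luciferase-tagged ELG1 (2,000/well) received 5-Fluorouridine plus compound or DMSO for 16 hr at 37 °C. Luciferase was read by ONE-Glo luminescence after 30 min at room temperature.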
NPC1 prom act: qHTS Assay for NPC1 Promoter Activators. Huh7 NPC1 promoter luciferase reporter, 24 h. Potency, µM (titrated, usually from 9.22 µM), for inactives: at the top dose activation, most hits filed as activators. 320,000 compounds, 2.4% hits. AID 485313, 2010; also: % of control where 0% means no effect; nearly all actives have a fitted effect of over 60% in size
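Stably transfected Huh7 (NPC1 promoter→luciferase), 1500 cells/well in Opti-MEM + 10% FBS, 2 h settle, then compound 24 h at 37 °C. Luminescence after 10 min with Amplite reagent.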
SMN2 splice up: qHTS Assay for Enhancers of SMN2 Splice Variant Expression; HEK293 SMN2-luciferase splicing reporter, luminescence, 30-36 h; Potency, µM (series often up to 46.1 µM), for the others: top-dose activity change, positive = activation, usual class: activators; 210,000 compounds, 2.8% hits; AID 1458, 2008; also: % of control where 0% means no effect; nearly all actives have a fitted effect of over 55% in size
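qHTS luciferase splicing reporter: luminescence rises when SMN2 exon 7 is included in transfected HEK293 cells. Compound exposure lasted 30-36 h at 37C, with 4.5 mM final sodium butyrate as control, followed by a ONE-Glo read.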
FLuc modulator: qHTS profiling assay for firefly luciferase inhibitor/activator using purifed enzyme and Km concentrations of substrates (counterscreen for miR-21 project); 360,000 compounds, 6.9% hits; Luciferin 4-monooxygenase (Photinus pyralis), P08659; purified FLuc, Km substrates, luminescence inhibition; Potency, µM (doses to about 57.5 µM), without a hit: at the highest dose activity change, negative = inhibition, usual class: inhibitors;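 also: plate controls were vehicle for no effect and reference inhibitor for full effect; nearly all actives have a fitted effect of over 55% in size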
Target sequence (P08659 whole entry, looked up): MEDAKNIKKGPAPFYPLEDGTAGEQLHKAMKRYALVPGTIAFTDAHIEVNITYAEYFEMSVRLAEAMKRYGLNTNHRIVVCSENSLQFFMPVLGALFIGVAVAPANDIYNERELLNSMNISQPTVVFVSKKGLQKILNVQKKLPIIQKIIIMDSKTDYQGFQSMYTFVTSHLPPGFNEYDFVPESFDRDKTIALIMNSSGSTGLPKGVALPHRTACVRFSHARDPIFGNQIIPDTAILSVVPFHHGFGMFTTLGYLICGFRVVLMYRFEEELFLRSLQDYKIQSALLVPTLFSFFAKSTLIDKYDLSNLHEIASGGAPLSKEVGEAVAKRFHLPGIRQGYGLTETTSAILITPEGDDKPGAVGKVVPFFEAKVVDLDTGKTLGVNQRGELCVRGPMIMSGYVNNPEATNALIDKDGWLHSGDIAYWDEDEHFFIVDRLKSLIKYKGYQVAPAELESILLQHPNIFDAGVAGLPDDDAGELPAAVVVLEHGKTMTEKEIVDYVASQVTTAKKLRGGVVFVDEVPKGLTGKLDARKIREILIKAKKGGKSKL
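Purified P. pyralis luciferase (10nM final) with 10uM D-luciferin and 10uM ATP (Km levels) in 50mM Tris acetate pH 7.5, 10mM Mg acetate, 0.01% Tween-20, 0.05% BSA; qHTS 6-point titration, ~60 µM downward; luminescence read.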
The depositor's hits bear a star; ? = inconclusive; nt = no result given; ! = not active in a repeat; [ ] = dose if it differs, or a comment. Calls follow the shape of the dose curve; as a rule, active = well fitted curve in the direction sought with a large enough effect; inconclusive = small, poorly fitted or top-dose-only effect, or another doubt; inactive = no such curve, though single readings can be large; an effect the other way counts as inactive or inconclusive. Potency is read from the fitted curve at half-maximal effect.

SMILES	ELG1 genotox	Rab9 prom act	ELG1 DNA repair	NPC1 prom act	SMN2 splice up	FLuc modulator
Cc1c(C(=O)N2CCc3ccccc3C2)oc2ccc(S(=O)(=O)N3CCCCCC3)cc12	5.1%	-15.0%	16.4µM*	-9.1%	-65.3%	3.2%
Cc1ccc2cc(C#N)c(NCCNC(=S)NCCCN(C)C)nc2c1C	?	-13.1%	?	-5.9%	nt	2.6%
COc1ccccc1NC(=O)NC(=O)c1ccccc1	?	?	?	2.51µM*	nt	1.2µM*
COCCCNC(=S)N1CCCN(c2nc3cc(C)c(C)cc3cc2C#N)CC1	-9.4%	-9.6%	?	-8.4%	nt	-11.5%
COc1cccc(N2CC(O)Cn3c2nc2c3c(=O)n(CCCc3ccccc3)c(=O)n2C)c1 (centres undefined)	-18.5%	-0.6%	23.1µM*	-1.8%	-73.6%	9.2%
COc1ccc(NS(=O)(=O)c2ccc3c(c2)CCCN3C(=O)C2CCC2)cc1OC	nt	nt	nt	nt	nt	-4.8%
Cc1ccc(NC(=O)Cn2c(=O)cc(-c3ccccc3)c3c(C)nn(C)c32)c(Cl)c1	nt	nt	nt	nt	nt	7.8%
O=C(Nc1cccc(F)c1)N1CCC2(CC1)CCN(C(=O)c1cnccn1)CC2	nt	nt	nt	nt	-11.5%	nt
COc1cccc(CN2CCN(Cc3cccc4c3OCO4)CC2CCO)c1 (centres undefined)	?	0.0891µM*	?	0.398µM*	nt	2.39µM*
Cc1ccc2nc(-c3cccc(NC(=O)c4cccc5c(Cl)cccc45)c3)oc2c1	nt	nt	nt	nt	11.3%	2.39µM*
CCOc1ccc(S(=O)(=O)n2nnc3ccccc32)cc1C	2.6%	-1.8%	-4.3%	-0.6%	-10.8%	2.0%
Cc1cc([N+](=O)[O-])ccc1NC(=O)c1cncc(Br)c1	-5.5%	0.7%	?	-3.1%	-4.0%	2.0%
CCCCOC(=O)Nc1nc2ccccc2s1	?	3.98µM*	?	2.82µM*	25.1µM*	1.07µM*
CCOc1cc(/C=C2\C(=N)N3N=C(S(=O)(=O)CC)SC3=NC2=O)ccc1OC(=O)c1ccco1	9.4%	-2.3%	?	1.6%	nt	-12.0%
CCc1ccc2c(CN3CCN(S(=O)(=O)c4ccccc4F)CC3)cc(=O)oc2c1	-8.2%	nt	23.1µM*	nt	nt	nt
Cc1[nH]c(=O)c(C(=O)/C=C/c2ccccc2F)c2c1CCCC2	-1.0%	-34.2%	14.6µM*	-19.0%	-82.8%	2.2%
Cc1ccc(C)c(Nc2cc(C(=O)NC3CCCCC3)c3ccccc3n2)c1	nt	nt	nt	nt	5.4%	-3.7%
NS(=O)(=O)c1cccc(NC(=O)CCSc2ccccc2Cl)c1	?	?	?	?	?	16.9µM*
COc1cc2ncc3c(-c4ccccc4)nn(CC(=O)NC4CCCCC4)c3c2cc1OC	nt	nt	nt	nt	nt	-4.8%
Cn1c(/C=N/Nc2nc3ccccc3[nH]2)nc2ccccc21	1.16µM*	3.55µM*	?	?	3.98µM*	1.51µM*
Cc1nc(N2CCN(c3ccccn3)CC2)c2c(C)c(C(=O)Nc3ccc(F)cc3Cl)sc2n1	-19.6%	10.3%	?	1.7%	nt	?
Cc1ccc(CSC2=Nc3ccccc3C3=NC(CCC(=O)NCCc4ccccc4)C(=O)N23)cc1 (centres undefined)	nt	nt	nt	nt	nt	-8.2%
O=C(Nn1cnnc1)c1ccncc1	-0.7%	-1.1%	18.5%	-0.3%	nt	-1.4%
O=[N+]([O-])c1ccc(/C=N/NC(=S)Nc2ccc(Cl)cc2Cl)s1	3.2%	-6.5%	8.2µM*	-2.0%	nt	-4.0%
Cc1nc(N2CCN(c3ccccn3)CC2)c2c(C)c(C(=O)Nc3ccccc3F)sc2n1	-16.1%	4.4%	9.2µM*	2.3%	-60.9%	-6.0%
SMILES	ELG1 genotox	Rab9 prom act	ELG1 DNA repair	NPC1 prom act	SMN2 splice up	FLuc modulator
CC(C)(C)c1ccc(-c2nc(C#N)c(NCc3ccncc3)o2)cc1	?	?	?	16.1%	nt	6.01µM*
NC(=S)n1[nH]c(-c2ccc([N+](=O)[O-])cc2)c(N=Nc2ccc(Cl)cc2)c1=O	-10.3%	-52.9%	2.91µM*	-40.5%	-46.5%	-12.5%
Nc1c(C(=O)Nc2ccccc2F)sc2nc3c(cc12)CCCCCC3	nt	nt	nt	nt	7.6%	-5.2%
CCc1nn(-c2ccccc2)c2c1-c1cc(OC)c(OC)cc1C1(N2)C(=O)Nc2ccccc21 (centres undefined)	-0.7%	3.8%	20.6µM*	0.4%	11.9%	0.3%
CCCN1CC(CSC)C[C@H]2c3cccc4[nH]cc(c34)C[C@H]21 (some centres undefined)	nt	nt	nt	nt	-28.4%	nt
N#Cc1ccc(CN2CC[C@@]3(CCCN(S(=O)(=O)c4ccccc4)C3)C2)cc1	nt	nt	nt	nt	-19.6%	nt
Cc1nc(-c2ccc(NC(=O)c3ccccc3Br)cc2)cs1	?	2.82µM*	?	?	15.8µM*	6.01µM*
CC(=O)N(C)/C=C1\Sc2ccccc2C1=O	4.8%	-4.4%	15.1%	-3.1%	-4.0%	?
N#Cc1ccc(/C=N/NC(=S)Nc2ccc(S(=O)(=O)N3CCOCC3)cc2)cc1	-5.2%	-3.7%	-9.7%	-3.8%	nt	-17.0%
CCOC(=O)c1c(NC(C)=O)c2c3c(sc2n1Cc1cccc(Cl)c1)CCCC3	nt	nt	nt	nt	7.1%	-1.8%
O=C(Nc1ccc(OCC(=O)N2CCC(Cc3ccccc3)CC2)cc1)c1ccco1	-0.9%	-5.9%	?	1.7%	-12.0%	26.9µM*
Cc1c(/C=N/Nc2nc3ccccc3[nH]2)c2ccccc2n1C	?	?	-4.2%	?	nt	10.7µM*
COCCN(C(C)=O)c1nnc(-c2ccccn2)s1	29.7%	?	?	17.2%	?	-1.8%
COc1ccc(OC)c(-c2nnc3n2N=C(c2ccc(OC)c(OC)c2)CS3)c1	?	-23.8%	-5.0%	-15.0%	nt	3.5%
COc1ccccc1NC(=O)Nc1cccc(C(=O)O)c1	0.6%	?	?	?	-13.6%	12µM*
CCCCCCCCCCCCC/C=C/[C@@H](O)[C@H](CO)N(C)C	nt	nt	nt	nt	-1.7%	nt
COc1cc(/C=C(\C#N)C(=O)Nc2ccc(C)cc2)ccc1OCc1cc(=O)n2nc(C)sc2n1	nt	nt	nt	nt	-0.2%	-6.3%
O=C(Nc1ccc(Cl)cc1)Nc1ccon1	2.7%	6.2%	-1.8%	-21.5%	nt	?
CCC1CCC(NC(=O)Nc2cccc(OC)c2)CC1 (centres undefined)	?	1.26µM*	?	3.98µM*	nt	4.78µM*
CC(=O)Nc1ccccc1C(=O)C(=O)Nc1ccc(F)c(Cl)c1	?	3.16µM*	?	3.98µM*	nt	3.1%

From PubChem
